# Bioassay records deposited in PubChem BioAssay by The Scripps Research Institute Molecular Screening Center.
# Most compounds without a hit are left out; they make up all but 5.7% or so of the library.
# ssDAF12 agonist = activates DAF-12 receptor from parasite S. stercoralis; activation, % at 6.8 µM; HEK293 ssDAF-12/GRIP1 lit1-tk-luc reporter, luminescence; % of 3 µM dafachronic acid response; hit rate 1% among 370,000; AID 652126;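 active = activation above the mean over all tested compounds plus 3 SD, cut at about 0.9% in these data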;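 note: 0% = DMSO-only wells and 100% = 3 µM delta7-dafachronic acid wells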
# DAX1 inh-1 = inhibitors of DAX1 repression of SF-1 activated StAR promoter | HEK293T StAR-luciferase reporter, SF-1/DAX-1 repression relief | inhibition, % at 6.8 µM | hit rate 1.1% among 370,000 | AID 652010;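 active = inhibition above the mean over all tested compounds plus 3 SD, cut at about 3.6% in these data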;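 note: 0% = DAX-1 cells with DMSO and 100% = cells lacking DAX-1 with DMSO; higher inhibition means more luminescence from relief of DAX-1 repression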
# DAX1 inh-2 = NR0B1 (DAX1) inhibition; HEK293 Gal4-DAX1 luciferase reporter, luminescence; hit rate 0.99% among 340,000; AID 504766; inhibition, % at 6.75 µM; P51843;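 active = inhibition above the mean over all tested compounds plus 3 SD, cut at about 4.2% in these data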;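 note: 0% = DAX1-transfected cells with DMSO and 100% = empty-vector control cells with DMSO; inhibition shows as a rise in luminescence from relieved DAX1 repression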
# hgDAF-12 ag = agonists of H. glycines DAF-12 nuclear receptor. HEK293 GAL4-hgDAF12 UAS-luciferase reporter, agonist luminescence; normalized to butyrate control. activation, % at 6.8 µM. AID 687014. hit rate 1.8% among 370,000;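 active = activation above a cutoff set at the mean of all screened compounds plus 3 SD, cut at about 10% in these data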;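 note: 0% = DMSO wells and 100% = sodium butyrate wells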
# AHR activator = human AHR activation; P35869; AHR-responsive luciferase reporter cells, luminescence; hit rate 2.5% among 320,000; activation, % at 5 µM; AID 2796; in the data active = activation above about 47%;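 note: 0% = vehicle wells and 100% = reference agonist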
# hcDAF12 agonist = activates DAF-12 receptor from parasite H. contortus; activation, % at 6.8 µM; AID 652067; HEK293 hcDAF-12 lit1-tk-luc reporter, luminescence; 0% DMSO, 100% Δ7-dafachronic acid; hit rate 1.4% among 370,000;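 active = activation above the mean of all tested compounds plus 3 SD, cut at about 5.5% in these data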;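 note: 100% = response to 3 µM Δ7-dafachronic acid high control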
# AHR act confirm = human AHR activation, confirmation; shares compounds with AHR activator; human cells, AHR-responsive luciferase reporter, luminescence; activation, % at 9 µM; hit rate 87% among 2,300; in the data active = activation above about 49%;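 note: HepG2 hepatoma cells carrying a DRE-driven firefly luciferase reporter; 0% = vehicle wells and 100% = reference agonist wells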
# PXR counter = counter-screen for AHR activators: human PXR activators | AID 434939 | activation, % at 11.6 µM | hit rate 88% among 2,300 | shares compounds with AHR activator | cell-based PXR reporter, luciferase luminescence; in the data active = activation above about 11%;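 note: human hepatoma DPX-2 cells expressing full-length human PXR; 0% = DMSO and 100% = reference agonist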
# DAX1 inh confirm = confirmation of human DAX1 (NR0B1) inhibitors. AID 652134. HEK293T StAR-promoter luciferase reporter, SF-1/DAX-1 repression. hit rate 87% among 2,400. inhibition, % at 6.8 µM. shares compounds with DAX1 inh-1;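 active = inhibition above the average of every tested compound plus 3 SD, cut at about 3.8% in these data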;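 note: 0% = DAX-1 cells with DMSO and 100% = no DAX-1 control cells with DMSO; active compounds raise luminescence by relieving repression of the StAR reporter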
# SF1 mutant ctr = counter-screen for DAX1 inhibitors: nonselective inhibitors with SF-1 AF2 mutant. shares compounds with DAX1 inh-1. HEK293 StAR-luciferase, luminescence. inhibition, % at 6.8 µM. hit rate 78% among 2,400;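 active = inhibition above the mean of all tested compounds plus 3 SD, cut at about 3% in these data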;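 note: 0% = DAX-1 transfected cells with DMSO and 100% = cells without DAX-1 with DMSO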
# LXRb hcDAF ctr = LXR-beta agonism as hcDAF-12 counter-screen. shares compounds with hcDAF12 agonist. HEK293 Gal4-LXR tk-luc reporter, luminescence, 24 h; normalized: DMSO 0%, positive control 100%. activation, % at 6.8 µM. 3,400 tested, under 10 active;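 active = mean percent activation of the reporter above a cutoff set as the average over tested compounds plus their standard deviation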
# Target sequence (P55055 whole entry, looked up, the tested form may be a part): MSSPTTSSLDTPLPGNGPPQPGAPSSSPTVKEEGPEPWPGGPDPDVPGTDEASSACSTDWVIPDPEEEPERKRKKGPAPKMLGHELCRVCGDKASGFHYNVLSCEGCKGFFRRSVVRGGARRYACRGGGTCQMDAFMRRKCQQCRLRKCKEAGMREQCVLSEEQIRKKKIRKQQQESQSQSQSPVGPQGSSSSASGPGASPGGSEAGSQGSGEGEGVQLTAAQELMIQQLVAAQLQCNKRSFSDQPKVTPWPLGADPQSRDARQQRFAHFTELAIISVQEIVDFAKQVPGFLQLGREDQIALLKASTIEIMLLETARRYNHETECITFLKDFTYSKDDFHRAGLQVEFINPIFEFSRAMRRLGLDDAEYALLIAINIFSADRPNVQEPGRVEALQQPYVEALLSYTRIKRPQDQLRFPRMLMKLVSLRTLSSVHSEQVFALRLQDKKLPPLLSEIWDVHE
# hcDAF12 ag = confirmation of H. contortus DAF-12 agonists; hit rate 61% among 3,400; HEK293 hcDAF-12 lit1-tk-luc reporter, luminescence; % of Δ7-dafachronic acid response; AID 743032; activation, % at 6.8 µM; shares compounds with hcDAF12 agonist;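 active = mean activation across triplicate tests above the threshold derived from the earlier primary screen, cut at about 5.5% in these data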;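 note: 0% = DMSO only wells and 100% = 3 µM Δ7-dafachronic acid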
# hgDAF12 ag = confirmation of H. glycines DAF-12 agonists. shares compounds with hgDAF-12 ag. HEK293 GAL4-hgDAF12 luciferase reporter, agonist mode; percent of butyrate response. activation, % at 6.8 µM. hit rate 80% among 3,300. AID 743050;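 active = mean activation over triplicate wells above the hit cutoff derived from the earlier primary screen, cut at about 11% in these data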;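 note: 0% = DMSO low control and 100% = 2 mM sodium butyrate high control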
# LXRb DAF12 ctr = LXR-beta agonism as DAF-12 counter-screen | shares compounds with hgDAF-12 ag | HEK293 Gal4-LXR luciferase reporter, 24 h | activation, % at 6.8 µM | 3,300 tested, under 10 active | AID 743051;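 active = mean activation of the triplicate above a set limit carried over from the primary screen, none filed active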
# Numbers without * were called inactive; . = no result shown.
SMILES,ssDAF12 agonist,DAX1 inh-1,DAX1 inh-2,hgDAF-12 ag,AHR activator,hcDAF12 agonist,AHR act confirm,PXR counter,DAX1 inh confirm,SF1 mutant ctr,hgDAF12 ag,LXRb DAF12 ctr,others
Cc1ccc(C(=O)Nc2ccc3c(c2)OCO3)cc1Cl,0,11*,4.8*,18*,94*,6.1*,118*,38*,11*,6.6*,20*,1,
COc1c(C(=O)Nc2nnc(C3CC3)s2)csc1Cl,2.1*,7.0*,2,10,113*,8.1*,157*,79*,6.2*,9.1*,.,.,LXRb hcDAF ctr=1;hcDAF12 ag=9.5*
O=C(Nc1cc2c(cc1Cl)OCCCO2)c1ccc(F)cc1,-1,2,2,8,-1,2,.,.,.,.,.,.,
CC(C)(C)C(=O)NNC(=O)C1CC1(c1ccccc1)c1ccccc1 (stereo unspecified),-1,0,0,0,4,-1,.,.,.,.,.,.,
COc1ccc2[nH]c(C(=O)N/N=C/c3ccccc3OC)cc2c1,-2,-2,-4,9,8,-4,.,.,.,.,.,.,
O=c1[nH]c2ccccc2nc1-c1cccs1,0,1,0,4,31,2,.,.,.,.,.,.,
COC(=O)C1=C(C)N(Cc2ccccc2C(F)(F)F)C(=NCc2ccc(OC)cc2)NC1c1ccccc1 (stereo unspecified),-1,-1,.,1,.,4,.,.,.,.,.,.,
O=C(Nc1ccc2c(c1)OCO2)c1n[nH]c(=O)c2ccccc12,-1,3,2,18*,132*,2,132*,43*,.,.,9,1,
CC(=O)Nc1cccc(-c2csc(Nc3ccc(C)cn3)n2)c1,1,5.5*,0,17*,145*,13*,24,34*,.,.,21*,1,LXRb hcDAF ctr=2;hcDAF12 ag=8.3*
Cn1cccc1CC(=O)NNC(=S)NC(=O)c1ccc(F)cc1,-1,1,-2,3,8,3,.,.,.,.,.,.,
O=C(O)c1ccc(N/N=C/C2=Cc3ccccc3OC2)cc1,0,4.1*,11*,19*,122*,3,83*,18*,.,.,16*,0,
CC(=O)Nc1cccc(NC(=O)Nc2cccc3ccccc23)c1,-1,-2,0,2,9,2,.,.,.,.,.,.,
Clc1ccc(OCc2nc3ccccc3[nH]2)cc1,0,4.7*,2,23*,-3,2,.,.,9.8*,9.3*,10,1,
CCCc1cc(=O)n2[nH]c(-c3cccc(Br)c3)cc2n1,-1,1,5.6*,8,160*,7.7*,166*,35*,.,.,.,.,LXRb hcDAF ctr=1;hcDAF12 ag=7.3*
COc1ccc(S(=O)(=O)N2CCOCC2)cc1NC(=O)C1CC1,-1,-2,0,0,-1,0,.,.,.,.,.,.,
CCc1cc2c(Nc3ccccc3O)nc(C)nc2s1,-2,-1,-2,-3,.,-1,.,.,.,.,.,.,
